# Compounds without any hit were thinned out: in the full panel of roughly 83,000, 20% have a hit.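 Cell lines were cultured in 96-well plates, exposed to a single compound concentration, and assessed for percent growth 48 hours later.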 Values without a mark were called inactive. The source made the active and inactive calls. Rule for the calls: active = growth percent below 10; inactive = the rest.
# Tested on: HL-60(TB) leukemia
# Assay: NCI-60 one-dose screen, 48 h (100 = growth as untreated, 0 = no growth, -100 = all killed)
# Conditions: 10 µM unless noted
row,SMILES,growth
1,CCN(CC)CCNc1ccc(N=Nc2cnc3ccccc3c2)c2ccccc12,-72.2% (active)
2,COc1cccc(OC)c1Oc1c(-c2nc3ccccc3s2)c(C)nn1-c1ccccc1,81.8%
3,CN(C)CC1C(=O)O[C@H]2[C@H]1CC/C(COC(=O)c1cc3ccccc3[nH]1)=C\CC[C@@]1(C)O[C@@H]21 (stereo not given in full),-36% (active)
4,COc1cc(C2C=C(c3ccc(Cl)cc3)N=C3SC(C)=CN32)cc(OC)c1OC (stereo not given),93.6%
5,O=C1Nc2ccc(F)cc2/C1=N/c1nnc(Sc2ccccc2)s1,49.6%
6,COc1cc2c(cc1OCCCN1CCN(CCCn3c4ccccc4c4ccccc43)CC1)N=C[C@@H]1CCCN1C2=O,-44.8% (active)
7,COC(=O)c1[nH]nc(OC)c1C1(C(C#N)c2nc3ccccc3s2)CCCc2ccccc21 (stereo not given),79.8%
8,Oc1ccc(Cc2ccc(O)c(C3CC(c4ccc(Cl)cc4)=NN3)c2)cc1C1CC(c2ccc(Cl)cc2)=NN1 (stereo not given),-23.6% (active)
9,Cc1ccc(N)cc1F,120%
10,Cc1ccc(N)cc1CN1C(=O)c2ccccc2C1=O,107%
11,COc1ccccc1/C=N\N/C(N)=N\N=C\c1ccccc1OC,-25.9% (active)
12,CCCCCc1ccc(S(=O)(=O)Nc2cc(-c3csc(NC(C)=O)n3)ccc2N2CCN(C)CC2)cc1,-61.7% (active)
13,COc1ccc(C2CC(c3cccc(Nc4ccncc4)c3)=NN2c2ccccc2)cc1 (stereo not given),-32.8% (active)
14,O=C(N/N=C\c1ccc(-c2ccc(Br)cc2)o1)c1cc2oc(-c3cccc(C(F)(F)F)c3)cc2[nH]1,146%
15,CCCCCCCCCCCC[S+](C)CC(=O)[O-] (stereo not given),20.3%
16,CCCCCCCCCCCCCC[n+]1ccc2c(C)c3c(c(C)c2c1)c1cc(O)ccc1n3CC,-40.6% (active)
17,CCCCCCOc1ccc(C(=N)N(CCCC)CCCC)c2ccccc12,-49.6% (active)
18,CCCCn1c(=O)c(-c2cc(-c3ccc(Cl)cc3)nc(-c3ccc(Cl)cc3)c2)cc2cc(C)ccc21,100%
19,Cc1cccnc1NC(=S)Nc1ncccc1C,136%
20,COc1ccc(/C=C/C(=O)c2ccc(O)c(CN3CCN(c4cc5c(cc4F)c(=O)c(C(=O)O)cn5C4CC4)CC3)c2)cc1,0.375% (active)

row,SMILES,growth
1,NCCn1cc(-c2nc(-c3c[nH]c4ncccc34)cs2)c2cc(Br)ccc21,51.1%
2,COc1cc2c(cc1I)-c1c(cc(OC)c(OC)c1OC)CC[C@@H]2NC(C)=O,6.93% (active)
3,CCN(CC)c1ccc(/C=N\NC(=O)c2cccc(Nc3ccnc(C(F)(F)F)c3)c2)c(O)c1,69.2%
4,CN(C[C@@H]1COCCO1)S(=O)(=O)Nc1ccc2ccc3ncc(-c4cnn(C)c4)cc3c(=O)c2c1,48.1%
5,CCCCC(O)(c1ccc(Cl)cc1)C(CN1CCOCC1)c1ccc(Cl)cc1 (stereo not given),53.6%
6,COc1ccc2[nH]c(=O)c(/C=N/Nc3nc(-c4ccccc4)cs3)c(O)c2c1,83.9%
7,Cc1ccc(C(=O)c2oc3ccc4c(C)cc(=O)oc4c3c2C)cc1,7.9% (active)
8,C=C1C(=O)O[C@H]2[C@H]1CC/C(COC(=O)c1cc3ccccc3s1)=C\CC[C@@]1(C)O[C@@H]21,-33.8% (active)
9,COc1cc(C(=O)Nc2cc(OC)c3ccn(C)c3c2)cc2c1C[C@]1(C)CC[C@@H](O)C(C)(C)[C@H]1O2,1.14% (active)
10,Clc1ccccc1CNc1c2ccccc2nc2ccccc12,13.6%
11,CC1=NC(c2ccc(Cl)cc2)C2=C(N1)/C(=C/c1ccc(Cl)cc1)CCC2 (stereo not given),85.8%
12,CC(=O)Nc1ccc(S(=O)(=O)n2ccc(-c3ccc4c(c3)CCC(C)(C)O4)n2)cc1,91.9%
13,O=NN(CCCl)C(=O)NCc1ccc(-c2ccc(CNC(=O)N(CCCl)N=O)cc2)cc1,88.6%
14,COc1ccc(/C=N/NC(=O)c2ccc(-n3cc(-c4ccccc4)nn3)cc2)cc1OC,94.2%
15,CCOc1cccc2c(NC(C)CCCN(CC)CC)c(C)cnc12 (stereo not given),105%
16,COCCOC(=O)COc1ccc(OC)cc1,90.7%
17,O=C(O)c1ccc(-c2nn(-c3ccc(C(F)(F)F)cc3)cc2CNc2ccc(Oc3ccccc3)cc2)cc1,35.5%
18,O=[N+]([O-])c1cnc(Sc2ccncn2)s1,-20.2% (active)
19,COc1ccc2c(c1)N(CCO)C1=C(C(=O)OC1)C2c1cc(OC)c(OC)c(OC)c1 (stereo not given),-16.7% (active)
20,Cc1c(C(=O)NCCC(=O)NO)sc2ncnc(Nc3ccc(F)c(Cl)c3)c12,103%
